Screening data (PubChem)
Eya2 phos inh: Eya2 (human) phosphatase inhibition; recombinant Eya2, OMFP fluorescence dephosphorylation (OMFP is methylfluorescein phosphate); O00167; 330,000 compounds, 0.006% hits; Potency, µM (titrated, usually from 76.9 µM), usual class: inhibitors
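Eya2 protein (added as 0.2 uM solution) was preincubated with compound for 10 min at ambient temperature in 50 mM HEPES pH 7.5, 50 mM NaCl, 5 uM MgCl2, 0.05% BSA, 1 mM DTT. OMFP (added at 50 uM) then reacted 10 min; fluorescence read at 485/525 nm.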
TrxR1 substrate: is turned over as a substrate by rat TrxR1; Potency, µM (highest dose often 114 µM); 390,000 compounds, 0.01% hits; purified TrxR1 substrate turnover, NADPH consumption readout; note: nearly all actives have a fitted effect of over 50% in size
Target sequence (O89049 whole entry, looked up): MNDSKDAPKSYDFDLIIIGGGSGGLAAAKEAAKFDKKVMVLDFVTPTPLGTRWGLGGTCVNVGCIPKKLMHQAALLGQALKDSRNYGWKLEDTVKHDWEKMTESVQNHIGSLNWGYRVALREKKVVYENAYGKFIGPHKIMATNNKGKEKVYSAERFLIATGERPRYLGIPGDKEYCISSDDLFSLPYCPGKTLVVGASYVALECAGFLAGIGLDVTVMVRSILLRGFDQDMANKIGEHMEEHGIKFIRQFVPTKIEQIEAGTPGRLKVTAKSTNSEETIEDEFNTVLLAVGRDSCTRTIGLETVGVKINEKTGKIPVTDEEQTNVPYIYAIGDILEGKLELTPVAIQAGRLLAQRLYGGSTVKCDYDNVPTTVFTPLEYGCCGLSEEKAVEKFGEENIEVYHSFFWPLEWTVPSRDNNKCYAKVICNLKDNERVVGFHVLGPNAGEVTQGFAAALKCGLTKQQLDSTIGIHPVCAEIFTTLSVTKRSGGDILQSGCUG
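Rat TrxR1, dispensed at 90 nM, was prereduced with 400 uM NADPH (final) for 5 min at ~22 deg C, then incubated with compound 15 min before 400 uM selenite. A first-read NADPH fluorescence drop versus no-compound background flagged substrates.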
TrxR1 inh: rat TrxR1 inhibition; O89049; recombinant rTrxR1, NADPH fluorescence consumption, selenite substrate; Potency, µM (series often up to 114 µM), most hits filed as inhibitors; 390,000 compounds, 1% hits; AID 588453; note: nearly all actives have a fitted effect of over 65% in size
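Rat TrxR1 (90 nM in the dispensed reagent) was pre-reduced with 400 uM NADPH for 5 min at room temperature, then incubated with compound for 15 min. After 400 uM selenite was added, NADPH fluorescence (Ex 340/Em 450 nm) was followed for 8 min.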
FBPA coupling cs: counter-screen for Giardia aldolase inhibitors: coupling enzyme system | coupling enzyme system counterscreen, AmpLite Red fluorescence | activity change, negative = inhibition, % at 58.2 µM, hits read low | 290,000 compounds, 0.67% hits; in the data active = activity change below about -30%
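Final compound at 57.5 uM, incubated 10 min at RT with coupling enzyme reagent (glyceraldehyde-3-phosphate), then 20 min with substrate and AmpLite Red detection. Fluorescence read at 525/598 nm; tests interference with the coupling assay, not aldolase inhibition.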
IDH1 R132H inh: blocks human mutant IDH1 R132H enzyme. O75874. IDH1-R132H enzyme, NADPH consumption, diaphorase/resazurin fluorescence. Potency, µM (titrated, usually from 76.6 µM), hits mostly inhibitors. 390,000 compounds, 0.093% hits; note: nearly all actives have a fitted effect of over 65% in size
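IDH1-R132H (0.5 ug/mL dispensed) in pH 7.5 Tris buffer was preincubated 30 min with compound, then given a substrate mix of 0.016 mM NADPH and 2 mM alpha-KG for 80 min at room temperature; remaining NADPH was read by diaphorase/resazurin fluorescence.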
IDH1 autofl: counter-screen for mutant IDH1 inhibitors: fluorescence interference. inhibition of signal, % at 51.2 µM. shares compounds with IDH1 R132H inh. AID 623980. 750 tested, under 10 active. Resorufin detection reagent fluorescence interference, cell-free
IDH1 WT: wild-type IDH1 (human) inhibition counterscreen; shares compounds with IDH1 R132H inh; WT IDH1 enzyme, NADPH diaphorase/resazurin fluorescence; Potency, µM (top dose mostly 115 µM), usual class: inhibitors; 750 compounds, 9% hits; AID 623995; note: nearly all actives have a fitted effect of over 55% in size
IDH1 R132H conf: mutant IDH1 (human) inhibition, confirmed; shares compounds with IDH1 R132H inh; IDH1 R132H enzyme, NADPH diaphorase/resazurin fluorescence; Potency, µM (series often up to 76.6 µM), usual class: inhibitors; 750 compounds, 83% hits; note: nearly all actives have a fitted effect of over 50% in size
A number is an active result; ! = a repeat was not active. Only some compounds are listed: those with a hit (about 1.5% of all), similar ones and a draw of the others. Unless noted, calls come from the whole dose curve; as a rule, active = well fitted curve in the direction sought with a large enough effect; inconclusive = small, poorly fitted or top-dose-only effect, or another doubt; inactive = no such curve, though single readings can be large; an effect the other way counts as inactive or inconclusive.

Results for COc1ccc(-c2ccc(/C=N/N3C(=O)C4C5C=CC(C6CC56)C4C3=O)o2)c([N+](=O)[O-])c1 (centres undefined) ?
Eya2 phos inh: inactive; TrxR1 substrate: inactive; TrxR1 inh: inactive; FBPA coupling cs: inactive; IDH1 R132H inh: inactive

How did CCOc1ccc(Cl)cc1C(c1c(C)[nH][nH]c1=O)c1c(C)[nH][nH]c1=O do in these assays?
Eya2 phos inh: inactive; TrxR1 substrate: inactive; TrxR1 inh: inactive; FBPA coupling cs: inactive; IDH1 R132H inh: inactive

What do the screens show for `Cc1cccc(/C=C/C(=O)c2ccc([N+](=O)[O-])o2)c1`?
Eya2 phos inh: inactive; TrxR1 substrate: inactive; TrxR1 inh: 1.26µM; IDH1 R132H inh: 4.47µM; IDH1 autofl: inactive; IDH1 WT: 22.4µM; IDH1 R132H conf: 2µM

What do the screens show for `COc1cc(OC)cc(C(=O)c2c(C)c(C#N)c3ccccn23)c1`?
Eya2 phos inh: inconclusive; TrxR1 substrate: inactive; TrxR1 inh: inactive; FBPA coupling cs: inactive; IDH1 R132H inh: inactive

Results for CCOc1ccc(NC(=O)c2c[nH]n3c(=O)cc(C4CCN(C(=O)OC(C)(C)C)CC4)nc23)cc1 ?
Eya2 phos inh: inactive; TrxR1 substrate: inactive; TrxR1 inh: inactive; FBPA coupling cs: inactive; IDH1 R132H inh: 52µM; IDH1 autofl: inactive; IDH1 WT: 50µM; IDH1 R132H conf: 25µM

What do the screens show for `C=CCn1c(SCC(=O)N2CCN(C(=O)c3ccco3)CC2)nc2sc(CC)cc2c1=O`?
Eya2 phos inh: inactive; TrxR1 substrate: inactive; TrxR1 inh: inconclusive; FBPA coupling cs: inactive; IDH1 R132H inh: inconclusive; IDH1 autofl: inactive; IDH1 WT: inactive; IDH1 R132H conf: 17.8µM

How did NSc1nc(N)c2nc(-c3ccccc3)c(-c3ccccc3)nc2n1 do in these assays?
Eya2 phos inh: inactive; TrxR1 substrate: inactive; TrxR1 inh: inactive; FBPA coupling cs: inactive; IDH1 R132H inh: inconclusive; IDH1 autofl: inactive; IDH1 WT: inactive; IDH1 R132H conf: 22.4µM

How did COc1ccc(C2C(C#N)=C3NC(=O)c4c(sc5c4CCCCC5)N3C3=C2C(=O)CC(C)(C)C3)cc1 (centres undefined) do in these assays?
Eya2 phos inh: inactive; TrxR1 substrate: inactive; TrxR1 inh: inactive; FBPA coupling cs: inactive; IDH1 R132H inh: inconclusive; IDH1 autofl: inactive; IDH1 WT: inactive; IDH1 R132H conf: inactive

How did COC(=O)CCC(=O)OC1(C)C(=O)C2=CN(CCc3c[nH]c4ccccc34)C(c3ccc(OC)cc3)=CC2=C(Br)C1=O (centres undefined) do in these assays?
TrxR1 substrate: inactive; TrxR1 inh: inactive; FBPA coupling cs: inactive; IDH1 R132H inh: inactive

Results for Cc1c(C#N)c(N)nc2c3c(sc12)NC(=O)CC3c1ccc(Cl)cc1 (centres undefined) ?
Eya2 phos inh: inactive; TrxR1 substrate: inactive; TrxR1 inh: inactive; FBPA coupling cs: inactive; IDH1 R132H inh: 29.3µM; IDH1 autofl: inactive; IDH1 WT: inactive; IDH1 R132H conf: 15.8µM

What do the screens show for `CCC(=O)N1C2=C(c3ccccc3[C@@H]1CC(=O)Nc1ccc3ccccc3c1)[C@@H]1C(=O)N(c3ccccc3)C(=O)[C@@H]1[C@H](C)C2`?
FBPA coupling cs: inactive

How did COc1cccc(/C=C2\Oc3cc(OCC(=O)N4CCCC4)ccc3C2=O)c1OC do in these assays?
Eya2 phos inh: inactive; TrxR1 substrate: inactive; TrxR1 inh: inactive; IDH1 R132H inh: inactive

How did Cc1cc(C)cc(N(CC(=O)Nc2ccc(C(F)(F)F)cc2)S(=O)(=O)c2c(C)[nH]c(=O)[nH]c2=O)c1 do in these assays?
Eya2 phos inh: inactive; TrxR1 substrate: inactive; TrxR1 inh: inactive; IDH1 R132H inh: 10.4µM!; IDH1 autofl: inactive; IDH1 WT: 44.7µM; IDH1 R132H conf: 31.6µM

Results for CN(C)C1CCc2[nH]c3ccc(NC(=O)c4ccc(F)cc4)cc3c2C1 (centres undefined) ?
FBPA coupling cs: inactive
